PubChem BioAssay (NCI)
Where “and” joins values, the source holds several entries; their conditions need not be identical. Identical values can stand only once. The panel holds about 79,000 compounds, 15% with a hit somewhere; the sample as a whole holds those more often. Where a structure was tested more than once in an assay, its records may differ in their call. Calls of active or inactive are those of the source. No stated cut-off is given here; in the data, active means growth inhibition above about 70%; inactive means the rest.

Assays:
[1] = NCI Yeast Anticancer Drug Screen. Data for the mec2-1 strain (AID 157); conditions: S. cerevisiae mec2-1 strain, stronger effect = higher value
Method in brief: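 Vehicle-treated cultures served as reference for growth inhibition of compound-exposed mec2-1 yeast.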

[2] = NCI Yeast Anticancer Drug Screen. Data for the rad14 strain (AID 159);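 further: 0% = growth of vehicle-treated control cultures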; conditions: S. cerevisiae rad14 strain growth inhibition, stronger effect = higher value
Method in brief: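 Test compounds were applied to a repair-deficient yeast strain. Its growth was then compared with that of cultures given vehicle alone, and inhibition was expressed relative to those controls.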

[3] = NCI Yeast Anticancer Drug Screen. Data for the sgs1 mgt1 strain (AID 161);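 further: 0% = growth of cultures given vehicle only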; conditions: S. cerevisiae sgs1 mgt1 strain, stronger effect = higher value
Method in brief: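 Test agents were incubated with a DNA-repair-mutant yeast strain. Growth was then read and compared against vehicle-treated controls.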

[4] = NCI Yeast Anticancer Drug Screen. Data for the cln2 rad14 strain (AID 165);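 further: 0% = growth equal to vehicle treated cultures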; conditions: S. cerevisiae cln2 rad14 strain, stronger effect = higher value
Method in brief: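 Each compound was tested on cln2 rad14 yeast. Inhibition of growth was calculated against vehicle-exposed controls.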

[5] = NCI Yeast Anticancer Drug Screen. Data for the wt2 strain (AID 169);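 further: 0% = growth of vehicle-treated yeast cultures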; conditions: S. cerevisiae wt2 strain growth inhibition, stronger effect = higher value
Method in brief: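 Inhibition of yeast growth was determined after compound treatment, normalised to controls receiving only vehicle.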

[6] = NCI Yeast Anticancer Drug Screen. Data for the mlh1 strain (AID 171);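 further: 0% = growth of vehicle-treated control cultures of the same strain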; conditions: S. cerevisiae mlh1 strain growth inhibition, stronger effect = higher value
Method in brief: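 Vehicle-normalised growth inhibition of a repair- or checkpoint-altered yeast strain following compound treatment.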

[7] = NCI Yeast Anticancer Drug Screen. Data for the sgs1 strain (AID 173);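 further: 0% = growth of vehicle-only control cultures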; conditions: S. cerevisiae sgs1 mutant, stronger effect = higher value
Method in brief: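 Screen format: yeast with repair or checkpoint alterations, compound exposure, growth read relative to vehicle.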

[8] = NCI Yeast Anticancer Drug Screen. Data for the mlh1 rad18 strain (AID 175); conditions: S. cerevisiae mlh1 rad18 strain growth inhibition, stronger effect = higher value
Method in brief: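 Vehicle-treated cultures served as the reference for growth inhibition in a yeast strain carrying DNA damage repair alterations exposed to each compound.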

[9] = NCI Yeast Anticancer Drug Screen. Data for the rad18 strain (AID 177); conditions: S. cerevisiae rad18 mutant growth inhibition, stronger effect = higher value
Method in brief: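 Test articles were incubated with altered yeast defective in DNA damage repair. Results are given as inhibition of growth versus vehicle.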

[10] = NCI Yeast Anticancer Drug Screen. Data for the rad52 strain (AID 147);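 further: 0% = growth of vehicle-treated control cultures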; conditions: S. cerevisiae rad52 mutant growth inhibition, stronger effect = higher value
Method in brief: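 Vehicle-treated cultures served as the reference for growth inhibition of compound-exposed yeast bearing a DNA repair mutation.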

[11] = NCI Yeast Anticancer Drug Screen. Data for the wt1 strain (AID 149);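 further: 0% = growth of vehicle-treated wt1 cultures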; conditions: S. cerevisiae wt1 strain (SPY 50644) growth inhibition, stronger effect = higher value
Method in brief: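 wt1 yeast, compound-treated; % growth inhibition vs vehicle control.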

[12] = NCI Yeast Anticancer Drug Screen. Data for the rad50EPP+ strain (AID 151);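 further: 0% = growth of vehicle-treated control cultures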; conditions: S. cerevisiae rad50 mutant strain, stronger effect = higher value
Method in brief: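 In this screen, rad50EPP+ yeast were exposed to compounds. Growth inhibition was scored against vehicle-treated controls.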

[13] = NCI Yeast Anticancer Drug Screen. Data for the rad50 strain (AID 155);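 further: 0% = growth of vehicle-only cultures of the same strain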; conditions: S. cerevisiae rad50 strain growth inhibition, stronger effect = higher value
Method in brief: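 Genetically altered yeast (DNA repair pathway); compound treatment; growth inhibition vs vehicle ctrl.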

[14] = NCI Yeast Anticancer Drug Screen. Data for the CLN2oe strain (AID 163);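 further: 0% = growth of vehicle-only control cultures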; conditions: S. cerevisiae CLN2oe strain, stronger effect = higher value
Method in brief: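 Inhibition relative to vehicle-treated yeast is reported. Cells: strain with genetic alteration in cell-cycle control, grown with compound.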

[15] = NCI Yeast Anticancer Drug Screen. Data for the bub3 strain (AID 167); conditions: S. cerevisiae bub3 mutant strain, stronger effect = higher value
Method in brief: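 Yeast carrying a defined mutation is treated with each compound, and growth is compared with that of vehicle-exposed cells to give inhibition.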

[16] = at 5.0 µM (retest, dose inferred, filed as 0.5)
[17] = at 50.0 µM (retest, dose inferred, filed as 5.0)

Measured: growth inhibition

OB(O)c1ccccc1C#Cc1ccccc1B(O)O
inactive: [2]; at 1.2 µM -1% | [2]; at 3.7 µM 3% | [2]; at 11.0 µM 14% | [2]; at 33.0 µM 41% | [3]; [16] 4% | [3]; [17] 44% | [3]; at 50.0 µM 64.2% | [4]; [16] 9% | [4]; [17] 39% | [5]; at 1.2 µM -1% | [5]; at 3.7 µM -3% | [5]; at 11.0 µM 3% | [5]; at 33.0 µM 18% | [6]; at 1.2 µM 1% | [6]; at 3.7 µM 1% | [6]; at 11.0 µM 12% | [6]; at 33.0 µM 27% | [7]; at 1.2 µM -1% | [7]; at 3.7 µM 4% | [7]; at 11.0 µM 17% | [7]; at 33.0 µM 35% | [8]; [16] 20% | [8]; at 50.0 µM 68.2% | [9]; at 1.2 µM -4% | [9]; at 3.7 µM 0% | [9]; at 11.0 µM 8% | [9]; at 33.0 µM 40%
active: [1]; at 100.0 µM 87% | [2]; at 100.0 µM 97% | [4]; at 50.0 µM 70.3% | [5]; at 100.0 µM 93% | [6]; at 100.0 µM 94% | [7]; at 100.0 µM 91% | [8]; [17] 79% | [9]; at 100.0 µM 95%

CCn1ncc(N=O)c1N
87.3% (active) and 26.6% (inactive): [8]; at 50.0 µM
active: [12]; at 100.0 µM 71% | [15]; at 100.0 µM 78% | [8]; [17] 73% | [9]; at 100.0 µM 74%
81.4% (active) and 51% (inactive): [15]; at 50.0 µM
70.2% (active) and 51.5% (inactive): [13]; at 50.0 µM
inactive: [10]; at 1.2 µM 0% | [10]; at 3.7 µM 3% | [10]; at 11.0 µM 9% | [10]; at 33.0 µM 29% | [10]; at 100.0 µM 58% | [11]; at 1.2 µM 6% | [11]; at 3.7 µM 14% | [11]; at 11.0 µM 23% | [11]; at 33.0 µM 24% | [11]; at 100.0 µM 39% | [12]; at 1.2 µM 0% | [12]; at 3.7 µM -4% | [12]; at 11.0 µM 3% | [12]; at 33.0 µM 28% | [13]; at 1.2 µM -1% | [13]; at 3.7 µM -1% | [13]; [16] 27% | [13]; at 11.0 µM 6% | [13]; at 33.0 µM 24% | [13]; [17] 61% | [13]; at 100.0 µM 54% | [1]; at 1.2 µM 3% | [1]; at 3.7 µM 11% | [1]; [16] 8% | [1]; at 11.0 µM 23% | [1]; at 33.0 µM 37% | [1]; [17] 35% | [1]; at 50.0 µM 67% and 42% | [1]; at 100.0 µM 57% | [3]; [16] 21% | [3]; [17] 61% | [3]; at 50.0 µM 62.5% and 19.6% | [14]; at 1.2 µM -6% | [14]; at 3.7 µM -5% | [14]; at 11.0 µM 15% | [14]; at 33.0 µM 43% | [14]; at 100.0 µM 53% | [4]; [16] 9% | [4]; [17] 12% | [4]; at 50.0 µM 35.1% and 40.8% | [15]; at 1.2 µM 2% | [15]; at 3.7 µM 9% | [15]; [16] 41% | [15]; at 11.0 µM 33% | [15]; at 33.0 µM 64% | [15]; [17] 68% | [5]; at 1.2 µM 6% | [5]; at 3.7 µM 18% | [5]; at 11.0 µM 26% | [5]; at 33.0 µM 25% | [5]; at 100.0 µM 39% | [6]; at 1.2 µM 3% | [6]; at 3.7 µM 5% | [6]; at 11.0 µM 20% | [6]; at 33.0 µM 35% | [6]; at 100.0 µM 53% | [7]; at 1.2 µM 5% | [7]; at 3.7 µM 16% | [7]; at 11.0 µM 26% | [7]; at 33.0 µM 39% | [7]; at 100.0 µM 61% | [8]; [16] 33% | [9]; at 1.2 µM 1% | [9]; at 3.7 µM 8% | [9]; at 11.0 µM 9% | [9]; at 33.0 µM 51%

Cc1ccc(S(=O)(=O)Nc2ccc3c(c2)C(O)c2ccccc2-3)cc1 (stereo not drawn)
active: [10]; at 33.0 µM 71% | [13]; at 50.0 µM 74.5% | [3]; at 50.0 µM 89.5% | [4]; at 50.0 µM 79.4% | [15]; at 50.0 µM 83.3% | [6]; at 33.0 µM 80% | [7]; at 33.0 µM 86% | [9]; at 33.0 µM 73%
inactive: [10]; at 1.2 µM -2% | [10]; at 3.7 µM -1% | [10]; at 11.0 µM 9% | [10]; at 100.0 µM 59% | [11]; at 1.2 µM -3% | [11]; at 3.7 µM -7% | [11]; at 11.0 µM -7% | [11]; at 33.0 µM 22% | [11]; at 100.0 µM 27% | [12]; at 1.2 µM 4% | [12]; at 3.7 µM 10% | [12]; at 11.0 µM 31% | [12]; at 33.0 µM 38% | [12]; at 100.0 µM 22% | [13]; at 1.2 µM -2% | [13]; at 3.7 µM -3% | [13]; [16] -4% | [13]; at 11.0 µM 6% | [13]; at 33.0 µM 48% | [13]; [17] 10% | [13]; at 100.0 µM 42% | [1]; at 1.2 µM -5% | [1]; at 3.7 µM -3% | [1]; [16] -9% | [1]; at 11.0 µM -5% | [1]; at 33.0 µM 21% | [1]; [17] 7% | [1]; at 50.0 µM 23.1% | [1]; at 100.0 µM 33% | [2]; at 1.2 µM -2% | [2]; at 3.7 µM -3% | [2]; at 11.0 µM 4% | [2]; at 33.0 µM 38% | [2]; at 100.0 µM 23% | [3]; [16] 0% | [3]; [17] 5% | [14]; at 1.2 µM -7% | [14]; at 3.7 µM -10% | [14]; at 11.0 µM -9% | [14]; at 33.0 µM 30% | [14]; at 100.0 µM 30% | [4]; [16] -19% | [4]; [17] 23% | [15]; at 1.2 µM 0% | [15]; at 3.7 µM 0% | [15]; [16] -3% | [15]; at 11.0 µM 2% | [15]; at 33.0 µM 20% | [15]; [17] 12% | [15]; at 100.0 µM 23% | [6]; at 1.2 µM -8% | [6]; at 3.7 µM -6% | [6]; at 11.0 µM 2% | [6]; at 100.0 µM 33% | [7]; at 1.2 µM -1% | [7]; at 3.7 µM -1% | [7]; at 11.0 µM 26% | [7]; at 100.0 µM 57% | [9]; at 1.2 µM -3% | [9]; at 3.7 µM -4% | [9]; at 11.0 µM -4% | [9]; at 100.0 µM 51%
